ERG-DNA inh: inhibitors of human ERG Ets domain-DNA interaction | P11308 | fluorescence polarization, His-ERG Ets domain / labelled DNA | Potency, µM (top dose mostly 76.9 µM), most hits filed as inhibitors | hit rate 0.028% among 370,000 | AID 624246; active = well fitted inhibition curve with a large enough effect in the polarisation, with a control signal flat; inconclusive = small, poorly fitted or top-dose-only effect, or effect the other way, or a change in a side signal; inactive = no such curve, though single readings can be large or run the other way; the % refers to the polarisation;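 also: polarization taken with two DNA probes labelled with fluorescein and Texas red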
Target sequence (P11308 whole entry, looked up, the tested form may be a part): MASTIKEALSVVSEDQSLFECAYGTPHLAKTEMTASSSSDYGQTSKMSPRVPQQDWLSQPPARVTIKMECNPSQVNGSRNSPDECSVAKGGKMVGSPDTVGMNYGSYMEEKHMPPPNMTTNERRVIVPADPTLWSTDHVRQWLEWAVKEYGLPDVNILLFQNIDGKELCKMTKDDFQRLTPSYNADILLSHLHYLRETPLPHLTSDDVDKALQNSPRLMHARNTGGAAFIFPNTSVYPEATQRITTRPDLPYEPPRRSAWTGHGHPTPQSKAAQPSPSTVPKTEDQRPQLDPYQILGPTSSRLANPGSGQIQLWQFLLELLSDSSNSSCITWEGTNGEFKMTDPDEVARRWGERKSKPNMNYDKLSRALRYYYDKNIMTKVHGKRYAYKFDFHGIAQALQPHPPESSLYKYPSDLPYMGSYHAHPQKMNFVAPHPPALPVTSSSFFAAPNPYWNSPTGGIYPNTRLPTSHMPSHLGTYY
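His-tagged ERG Ets domain (1 uM in the protein solution; 300mM KCl, 50mM Tris-HCl, 1mM EDTA, 1mM DTT, pH 7.5) received compound, then a probe mix of 5 nM fluorescein-DNA and 100nM Texas-615-DNA. Fluorescence polarization was read for both dyes.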
DRD3 agonist: activates the human D3 dopamine receptor. P35462. hit rate 0.58% among 410,000. D3R DiscoveRx beta-arrestin cells, luminescence, 90 min. max activation, %. AID 652048; in the data active = max activation above about 30%
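Agonist mode: compounds and dopamine controls were applied to plated cells for 90 min at 37 degrees C after an overnight attachment at 1500 cells/well. Luminescent read-out followed 30 - 60 minutes at room temperature with DiscoveRx detection reagent.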
DRD3 antagonist: antagonists of human D3 dopamine receptor; P35462; D3R cells, DiscoveRx beta-arrestin luminescence, antagonist mode; active compounds read low; max response, negative = inhibition, %; hit rate 2.5% among 360,000; in the data active = max response below about -50%; inconclusive = no clear call, values can overlap the other calls
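Cells plated overnight at 1500 cells/well, then exposed to library compounds with dopamine controls for 90 minutes at 37 degrees C. DiscoveRx reagent added for 30–60 minutes at room temperature; luminescence read, quantitative HTS format.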
D1 antag: human D1 dopamine receptor antagonism | AID 504652 | HEK293 TREx D1 cells, calcium flux, dopamine EC80; active compounds read low | hit rate 3.2% among 360,000 | P21728 | activity change, negative = inhibition, % at 10 µM; in the data active = activity change below about -30%
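Using tetracycline-induced force-coupled D1 Hek293 cells and a calcium dye, signals were followed for 180 s after compound, then for 180 s after EC80 dopamine, to detect inhibitors.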
D1 PAM: human D1 dopamine receptor positive modulation | P21728 | HEK293 TREx D1 cells, calcium flux, dopamine EC20 potentiation | potentiation, % at 10 µM | hit rate 0.036% among 360,000 | AID 504651; in the data active = potentiation above about 30%
D1 ag: human D1 receptor agonism; activation, % at 2 µM; P21728; hit rate 1% among 360,000; AID 504660; HEK293 T-REx D1 cells, calcium flux, agonist mode; in the data active = activation above about 30%
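Tetracycline-induced HEK293 TREx D1 cells, force-coupled to calcium signalling, were dye-loaded with a no-wash calcium kit. Compound was pin-added after a 10 s baseline. Fluorescence was read kinetically at 1 cycle/s for 180 s, with calcium rises flagged as agonism.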
Numbers stand for hits. Hits are enriched below; roughly 6.1% of the tested compounds scored in any of these assays.

For Cc1cc(NS(=O)(=O)c2ccc(NC(=O)c3ccc(F)cc3)cc2)nc(C)n1 the results were ERG-DNA inh inactive, DRD3 agonist inactive and DRD3 antagonist inactive.
`Cc1cc2c(cc1C)N(CC(=O)N1CCCC1)C(=O)CC(c1ccccc1)=N2` gave ERG-DNA inh inactive, DRD3 agonist inactive, DRD3 antagonist -75, D1 antag inactive, D1 PAM inactive and D1 ag inactive.
For N/C(Cc1ccccc1Sc1ccccc1)=N\O the results were ERG-DNA inh inactive, DRD3 agonist inactive, DRD3 antagonist inactive, D1 antag inactive, D1 PAM inactive and D1 ag inactive.
`COc1ccccc1N1CCN(C(=O)C(CC(C)C)NC(=O)C2CCCCC2)CC1` (stereo unspecified) gave ERG-DNA inh inactive, DRD3 agonist inactive, DRD3 antagonist inactive, D1 antag inactive, D1 PAM inactive and D1 ag inactive.
For OCCN1CCN(Cc2nc(-c3cccc(Cl)c3)no2)CC1 the results were ERG-DNA inh inactive, DRD3 agonist inactive, DRD3 antagonist inactive, D1 antag inactive, D1 PAM inactive and D1 ag inactive.
`C=CCc1cc(OC)ccc1OCCOCCC(C(=O)OCC)C(=O)OCC` gave ERG-DNA inh inactive, DRD3 agonist inactive, DRD3 antagonist inactive, D1 antag inactive, D1 PAM inactive and D1 ag inactive.
For CCC(c1nnnn1-c1c(C)cccc1C)N1CCN(c2cccc(C(F)(F)F)n2)CC1 (stereo unspecified) the results were DRD3 agonist inactive and DRD3 antagonist -68.
`COCCCn1c(CCC(=O)O)ccc1-c1cccs1` gave ERG-DNA inh inactive, DRD3 agonist inactive, DRD3 antagonist -55, D1 antag inactive, D1 PAM inactive and D1 ag inactive.
COc1ccc(OCCCN2CCc3ccccc3C2)cc1 was read as ERG-DNA inh inactive, DRD3 agonist inactive, DRD3 antagonist -109, D1 antag inactive, D1 PAM inactive and D1 ag inactive.
`COc1ccc(N2CCN(C(=O)NC34CC5CC(CC(C5)C3)C4)CC2)cc1` gave ERG-DNA inh inactive, DRD3 agonist inactive, DRD3 antagonist inactive, D1 antag inactive, D1 PAM inactive and D1 ag inactive.
`COc1ccccc1N1CCN(c2ccc3c(c2)S(=O)(=O)c2cccc(C(=O)NCc4cccc(F)c4)c2C3=O)CC1` gave DRD3 agonist inactive and DRD3 antagonist inactive.
O=C(Nc1ccc(-c2nc3cc(Cl)ccc3c(=O)o2)cc1)c1ccco1 was read as ERG-DNA inh inactive, DRD3 agonist inactive, DRD3 antagonist inactive, D1 antag -32, D1 PAM inactive and D1 ag inactive.
O=C(N/N=C/c1cccc(O)c1)N/N=C/c1cccc(O)c1 was read as ERG-DNA inh inactive, DRD3 agonist inactive, DRD3 antagonist inactive, D1 antag inactive, D1 PAM inactive and D1 ag inactive.
Screening O=C1CN2C(=N1)N(Cc1ccccc1)c1ccccc12 returned ERG-DNA inh inactive, DRD3 agonist inactive, DRD3 antagonist inactive, D1 antag -87, D1 PAM inactive and D1 ag inactive.
For Cc1ccc2c(CC(=O)N3CCN(S(=O)(=O)c4ccccc4)CC3)coc2c1 the results were ERG-DNA inh inactive, DRD3 agonist inactive, DRD3 antagonist inactive, D1 antag inactive, D1 PAM inactive and D1 ag inactive.
Screening CC1Oc2ccccc2C=C1/C=N/NC(=O)c1ccccc1O (stereo unspecified) returned ERG-DNA inh inactive, DRD3 agonist inactive, DRD3 antagonist inactive, D1 antag -39.6, D1 PAM inactive and D1 ag inactive.
For Cc1ccc(C(=O)N2CCN(c3ccc([N+](=O)[O-])c(NCc4ccco4)c3)CC2)cc1 the results were ERG-DNA inh inactive, DRD3 agonist inactive, DRD3 antagonist inactive, D1 antag inactive, D1 PAM inactive and D1 ag inactive.
`C/C(=N\NC(=O)c1cc(C)nc2ccccc12)c1ccncc1` gave ERG-DNA inh inactive, DRD3 agonist inactive, DRD3 antagonist inactive, D1 antag -43, D1 PAM inactive and D1 ag inactive.
NC1=NC(=Nc2ccccc2)c2ccccc21 was read as ERG-DNA inh inactive, DRD3 agonist inactive, DRD3 antagonist inconclusive, D1 antag inactive, D1 PAM inactive and D1 ag inactive.
CC(=O)O[C@H]1[C@@H](O)[C@H](O)[C@H](Oc2c(O)c(C)c3c4c2[C@@H](C)CC[C@@H]4[C@@H](C)C[C@H]3C=C(C)C)O[C@H]1C was read as ERG-DNA inh inactive, DRD3 agonist 30.5 and DRD3 antagonist inactive.
COc1ccc(C2C(=O)N(C3CCCCCC3)CC(=O)N2CCc2ccccc2)cc1 (stereo unspecified) was read as ERG-DNA inh inactive, DRD3 agonist inactive, D1 antag inactive, D1 PAM inactive and D1 ag inactive.
CCCn1nc(C(=O)Nc2ccc3nc(N4CCOCC4)sc3c2)ccc1=O was read as ERG-DNA inh inactive, DRD3 agonist inactive, DRD3 antagonist inactive, D1 antag inactive, D1 PAM inactive and D1 ag inactive.
Screening COc1cc(OC)nc(-n2ncc(Br)c(Br)c2=O)n1 returned ERG-DNA inh inactive, DRD3 agonist inactive, DRD3 antagonist -85.7, D1 antag inactive, D1 PAM inactive and D1 ag inactive.
COCCNc1nc(NCCOc2ccccc2Cl)c2sc(-c3ccccc3)cc2n1 was read as DRD3 agonist 58.0 and DRD3 antagonist inactive.
Screening COc1ccc(NS(=O)(=O)c2ccc(NC(=O)C3CCCO3)cc2)cc1 (stereo unspecified) returned ERG-DNA inh inactive, DRD3 agonist inactive, DRD3 antagonist inactive, D1 antag inactive, D1 PAM inactive and D1 ag inactive.
CC(=O)c1cccc(NC(=O)CC(c2ccc(C)cc2)N2Cc3ccccc3C2=O)c1 (stereo unspecified) was read as ERG-DNA inh inactive, DRD3 agonist inactive, D1 antag inactive, D1 PAM inactive and D1 ag inactive.
Screening Cc1nn(-c2c(Cl)cc(Cl)cc2Cl)c(=O)c2ccccc12 returned ERG-DNA inh inactive, DRD3 agonist inactive, DRD3 antagonist inconclusive, D1 antag inactive, D1 PAM inactive and D1 ag 74.
For COc1ccc(-c2cc(=O)oc3cc(OCC(=O)NCCCn4ccnc4)ccc23)cc1 the results were ERG-DNA inh inactive, DRD3 agonist inactive, DRD3 antagonist inactive, D1 antag inactive, D1 PAM inactive and D1 ag inactive.

Source: PubChem BioAssay (National Center for Advancing Translational Sciences (NCATS))
